# Source: PubChem (National Center for Advancing Translational Sciences (NCATS))
# Shown are actives, neighbours in structure and some others; about 15% of the full set was active somewhere.
# ELG1 repair inh: blocks ELG1-dependent DNA repair in HEK293T cells | HEK293T ELG1-luciferase reporter, luminescence, 16 h; DNA damage induced by 5-fluorouridine | Potency, µM (top dose mostly 46.1 µM), for the others: at the highest dose activity change, negative = inhibition, most hits filed as inhibitors | 2.3% of 330,000 active | AID 504467; further: nearly all actives have a fitted effect of over 55% in size
#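 Overnight (16 hr) co-exposure of 2,000 cells/well to 5-fluorouridine and compound at 37 °C preceded detection. Luciferase was quantified via ONE-Glo luminescence; loss of signal denotes inhibition.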
# Gal4-VP16 FLuc: counter-screen for ROR gamma inhibitors: Gal4-VP16 reporter; Drosophila S2 Gal4-VP16 UAS-luciferase, luminescence, 20 h; Potency, µM (highest dose often 53.6 µM), inactives show at the highest dose activity, negative = inhibition, hits mostly inhibitors; 3.5% of 310,000 active; AID 2546;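 further: Gal4-VP16 expression switched on by copper sulfate through the metallothionein promoter; nearly all actives have a fitted effect of over 50% in size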
# DT40 TDP1 no CPT: qHTS for Inhibitors of human tyrosyl-DNA phosphodiesterase 1 (TDP1): qHTS in cells in absence of CPT. DT40 Tdp1-/- hTDP1 cells, no CPT, ATP luminescence, 48 h. Potency, µM (titrated, usually from 46.2 µM), without a hit: at the top dose activity change, negative = growth inhibition, hits mostly inhibitors. 15% of 420,000 active; further: nearly all actives have a fitted effect of over 55% in size
#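 Cells were dispensed at 400 per well, compounds added by pin tool, plates incubated ≥48 hr at 37 °C, then CellTiter-Glo added for 30 min at room temperature before luminescence reading. Line: DT40 Tdp1-/- complemented with hTDP1; camptothecin omitted.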
# ALOX12 inh: inhibitors of human 12S-lipoxygenase ALOX12. P18054. purified 12hLO, xylenol orange hydroperoxide absorbance. Potency, µM (series often up to 108 µM), for the others: at the highest dose activity change, negative = inhibition, hits mostly inhibitors. 1.1% of 580,000 active. AID 1671190
# Target sequence (P18054 whole entry, looked up): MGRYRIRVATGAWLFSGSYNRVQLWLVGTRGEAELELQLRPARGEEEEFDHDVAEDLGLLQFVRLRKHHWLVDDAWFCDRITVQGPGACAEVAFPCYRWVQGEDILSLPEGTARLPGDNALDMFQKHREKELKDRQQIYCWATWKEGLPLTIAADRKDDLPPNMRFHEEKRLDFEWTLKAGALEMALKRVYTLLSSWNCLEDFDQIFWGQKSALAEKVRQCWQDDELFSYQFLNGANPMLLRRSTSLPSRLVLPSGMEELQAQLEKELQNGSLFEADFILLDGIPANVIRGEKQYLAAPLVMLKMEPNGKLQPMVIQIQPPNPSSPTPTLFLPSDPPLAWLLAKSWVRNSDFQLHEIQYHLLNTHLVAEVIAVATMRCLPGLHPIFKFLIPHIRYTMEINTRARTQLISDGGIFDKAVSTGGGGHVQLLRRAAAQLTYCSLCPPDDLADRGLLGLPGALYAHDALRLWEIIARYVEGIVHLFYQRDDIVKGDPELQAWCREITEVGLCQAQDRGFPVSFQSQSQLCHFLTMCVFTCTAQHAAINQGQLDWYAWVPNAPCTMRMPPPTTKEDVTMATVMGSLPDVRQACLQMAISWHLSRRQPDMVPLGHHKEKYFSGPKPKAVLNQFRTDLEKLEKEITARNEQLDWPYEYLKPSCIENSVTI
#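 Purified human 12hLO at 150 nM in 25 mM Hepes, 0.01% Triton X-100, pH 7.0, preincubated 15 min at room temperature with compound. Reaction started with 40 uM arachidonic acid, 30 min at room temperature. Hydroperoxide measured by Fe-xylenol orange, 573/405 nm absorbance ratio.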
# RORg inh: inhibitors of mouse ROR gamma transcriptional activity. P51450. Drosophila S2 Gal4-RORgamma UAS-luciferase reporter, 20 h. Potency, µM (titrated, usually from 53.6 µM), without a hit: at the highest dose activity change, negative = inhibition, usual class: inhibitors. 5.4% of 310,000 active. AID 2551; further: nearly all actives have a fitted effect of over 60% in size
#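 Read-out: Photinus luciferase luminescence; inhibitors lower reporter signal. Insect Schneider cells with Gal4-ROR gamma fusion under metallothionein promoter, UAS reporter; 700 uM final copper sulfate induction, 20 hr, ambient temperature.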
# TDP1 cell CPT: DT40-hTDP1 cell growth loss with CPT | AID 686979 | 12% of 420,000 active | chicken DT40 Tdp1-/-;hTDP1 cells + 20 nM CPT, ATP luminescence, 48 h | Potency, µM (top dose mostly 46.2 µM), for the others: at the top dose activity change, negative = growth inhibition, most hits filed as inhibitors; further: nearly all actives have a fitted effect of over 55% in size
#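 Chicken DT40 Tdp1-/- cells complemented with human TDP1, 400 cells/well, exposed to compounds plus 20 nM camptothecin for at least 48 h at 37 C; viability read as ATP content by CellTiter-Glo luminescence.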
# * = called active by the depositor; ? = inconclusive; / = no result shown; [ ] = remark or other dose. The call rests on the fitted dose curve; in most records, active means well fitted curve in the direction sought with a large enough effect; inconclusive means small, poorly fitted or top-dose-only effect, or another doubt; inactive means no such curve, though single readings can be large; an effect the other way counts as inactive or inconclusive. On the % scale 0 is the no-effect control and ±100 the full control effect; potency means the concentration at half of the fitted maximal effect.
SMILES,ELG1 repair inh,Gal4-VP16 FLuc,DT40 TDP1 no CPT,ALOX12 inh,RORg inh,TDP1 cell CPT
Cc1ccccc1NC(=O)c1sc2nc3c(cc2c1N)CCCC3,/,/,3.3µM*,?,/,?
Cc1cccc(C)c1NC(=O)C(c1ccccc1F)n1c(=O)c(-c2ccco2)nc2ccccc21 (configuration not stated),/,/,21µM*,?,/,?
Cc1cccc(C)c1NC(=O)CN(C)CC(=O)Nc1ccccc1Oc1ccccc1,12µM*,11%,?,3%,7%,-4%
CC(=O)Nc1ccccc1OCC(=O)c1cc(C)n(Cc2cccs2)c1C,?,1.3µM*,1.5µM*,-12%,-38%,1.8µM*
COc1ccc(N(Cc2cc3cc(OC)ccc3[nH]c2=O)C(=O)c2cccc(Cl)c2)cc1,/,/,?,-6%,/,?
O=C(Cn1c(NCc2ccccc2)nc2ccccc21)N1CCCCC1,/,/,/,2%,/,/
COc1ccccc1N1CCN(C(=O)c2cc(S(=O)(=O)N3CCC(C)CC3)cn2C)CC1,/,/,?,-3%,/,21µM*
COc1ccc([N+](=O)[O-])cc1-c1[nH]c(-c2ccc(C(=O)O)cc2)nc1-c1ccccc1,-15%,0%,-1%,0%,4%,-6%
O=C([C@@H]1C[C@H](Oc2cccnc2)CN1S(=O)(=O)c1cccc(F)c1)N1CCCC1,/,/,/,28%,/,/
CCCN(Cc1cc2cc(C)ccc2[nH]c1=O)C(=O)c1cccc(Cl)c1,/,/,23µM*,?,/,?
COc1ccc(Nc2ccnc3ccccc23)cc1,16µM*,-5%,16µM*,91%,7%,13µM*
O=C(NCCN1CCOCC1)c1cnn(-c2ncc3c(n2)-c2ccccc2CC3)c1C1CC1,/,/,23µM*,6%,/,10%[9.04 µM]
CCCc1nc(SC)ncc1C(=O)N1CCN(c2ccc(Cl)cc2)CC1,/,/,23µM*,-18%,/,?
O=C(NCc1ccc2c(c1)OCO2)C1CCN(Cc2cnn(-c3ccccc3)c2-n2cccc2)CC1,/,-14%,-26%,-5%,15%,-23%
Cc1ccc(Cn2c(C(=O)NCCCN3CCOCC3)cc3sccc32)cc1,6%,-12%,?,/,-12%,-24%
COc1ccc(-c2nc3ccccc3c(=O)n2CCOc2c(C)cccc2C)cc1,-7%,1%,?,-7%,-1%,-14%
CCOc1ccc(/C=N/N=C/c2ccc(OCC)cc2)cc1,/,/,/,-18%,/,/
CC/C=C(/C)C(=O)NCCc1cccs1,/,/,/,-20%,/,/
COc1ccc(CN2C(=O)CO[C@H](c3ccc(NC(=O)c4ccccc4C)cc3)[C@H]2CO)cc1,/,/,/,30%,/,/
CC(C)(C)c1ccc(NC(=O)c2ccsc2)cc1,?,7.9µM*,23µM*,305%,-28%,?
CCc1noc(C)c1C(=O)N1CCN(c2cccc(Cl)c2)CC1,/,/,?,-7%,/,?
CCc1ccc(NC(=O)CC2C(=O)N(c3cccc(C)c3)C(=O)N2Cc2ccc(F)cc2)cc1 (configuration not stated),/,/,-98%,?,/,?
Cc1ccc(SCC(=O)Nc2ccc(N3CCN(C)CC3)c(F)c2)cc1,?,3%,21µM*,-9%,-1%,?
O=C(Nc1cccc(C(F)(F)F)c1)c1cc(-c2ccc3c(c2)OCCO3)on1,/,/,?,-20%,/,?
O=S(=O)(c1ccc(NC(=S)N/N=C/c2c3ccccc3cc3ccccc23)cc1)N1CCOCC1,?,7.1µM*,3.7µM*,?,?,2.6µM*
SMILES,ELG1 repair inh,Gal4-VP16 FLuc,DT40 TDP1 no CPT,ALOX12 inh,RORg inh,TDP1 cell CPT
COc1cc(/C=N/n2c(C3CCCCC3)n[nH]c2=S)ccc1O,?,-22%,-24%,?,-66%,-6%
CCN1C(=O)c2ccc(C(=O)Nc3cccc(C(=O)O)c3)cc2C1=O,-3%,?,-1%,116%,10µM*,13%
C=CCOC(=O)C1C(=O)CC(C)(O)C(C(=O)OCC=C)C1c1ccc(Cl)cc1 (configuration not stated),/,/,/,-9%,/,/
COc1ccc(Nc2ccnc(Nc3ccc(OC)cc3)n2)cc1,?,?,2.6µM*,3%,2%,2.6µM*
CC(C)(C)C1CCc2c(sc(N)c2C(N)=O)C1 (configuration not stated),?,16µM*,18µM*,/,0%,23µM*
CCOc1ccc(C2c3[nH]c4ccccc4c3CCN2C(=O)CCC2CCCC2)cc1 (configuration not stated),/,/,18µM*,0%,/,21µM*
O=C(O)CC(NC(=O)Cc1ccccc1)c1ccccc1 (configuration not stated),?,-13%,-2%,?,-15%,-5%
COc1ccc(CN(C(=O)Nc2cccc(Cl)c2)c2ccccn2)cc1OC,/,/,13µM*,-2%,/,?
Cc1ccccc1CCN(C(=O)c1csnn1)C(C(=O)NC1CCCC1)c1ccco1 (configuration not stated),-13%,1%,?,-4%,7%,23µM*
C=CCN1C(=O)/C(=C2/Sc3ccc(OC)cc3N2C)SC1=NCc1ccccc1,10%,-18%,?,-1%,8%,?
CSc1nnc(NC(=O)c2cc(=O)c3cc(Cl)c(C)cc3o2)s1,/,/,/,-2%,/,/
CCCCOc1ccc(N2C(N)=NC(N)=NC23CCCCC3)cc1,-17%,-1%,6.5µM*,2%,16%,9.2µM*
